For 100 molecules, inhibition results are on record in PubChem BioAssay AID777 (Sanford-Burnham Center for Chemical Genomics, 2007).

Among all 96,000 compounds or so, about 19,000 (20%) were called active. Only a sample is shown. A number with no mark means an inactive call.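 How the source made its calls: active means blocking of liver enzyme CYP2C9 beyond about 50% at 5 µM (limit read from the data); inactive means the rest.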

This assay deals with Cytochrome P450 2C9 (Homo sapiens) (UniProt P11712). Put plainly: blockers of cytochrome P450 2C9 activity – biochemical, luminescence, ADME assay, primary screen (AID 777). The following applies: CYP2C9 Supersomes, luciferin-H conversion, at 5 µM, active compounds read high.
Sequence of Cytochrome P450 2C9 (Homo sapiens) (P11712 whole entry, looked up): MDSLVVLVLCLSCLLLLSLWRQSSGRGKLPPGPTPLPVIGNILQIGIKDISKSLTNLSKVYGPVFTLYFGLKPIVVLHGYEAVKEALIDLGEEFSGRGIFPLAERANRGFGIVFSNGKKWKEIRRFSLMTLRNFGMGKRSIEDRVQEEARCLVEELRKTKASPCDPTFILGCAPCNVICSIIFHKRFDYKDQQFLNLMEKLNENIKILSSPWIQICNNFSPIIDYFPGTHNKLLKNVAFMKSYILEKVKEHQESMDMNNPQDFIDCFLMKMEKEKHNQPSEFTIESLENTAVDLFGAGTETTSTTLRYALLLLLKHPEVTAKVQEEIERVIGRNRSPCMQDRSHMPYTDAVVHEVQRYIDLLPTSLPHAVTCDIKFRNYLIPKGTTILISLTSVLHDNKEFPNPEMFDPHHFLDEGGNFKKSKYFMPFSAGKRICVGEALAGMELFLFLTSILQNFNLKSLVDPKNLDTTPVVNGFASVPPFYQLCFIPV
The term inhibition denotes the drop in the measured response relative to a control, in per cent. Regarding `O=C(CSc1nc(-c2ccco2)cc(C(F)(F)F)n1)N1CCc2ccccc2C1`, the inhibition was 45.8%.
The figure for `CC(=O)Nc1ccc(S(=O)(=O)Nc2cccc(NC(=O)C(C)(C)C)c2)cc1` is 59.2% (active).
As to `Cc1nnc(NC(=O)CCCOc2ccccc2)s1`, the inhibition is -8.5%.
Turning to `CCOc1ccc(NC(=O)C2CC(=O)N=C(N)S2)cc1` (stereo not given), the inhibition is -2.4%.
`N#CC1=C(N)OC2=C(C(=O)CCC2)C1C1CC=CCC1` (stereo not given): the inhibition is 37.1%.
Turning to `Cc1nc(NNC(=O)c2ccccc2)cc(-c2ccccc2)n1`, the inhibition is 62.7% (active).
On to `O=C(CSc1n[nH]c(-c2cccnc2)n1)Nc1ccnc2ccccc12`, for which the inhibition is 91.5% (active).
For `COc1cccc2cc(C(C)N(CCCN3CCOCC3)C(=O)Nc3ccc(Cl)cc3)oc12` (stereo not given), the inhibition is 53.4% (active).
Take `Cc1ccc(S(=O)(=O)N2CCC(C(=O)NCC3CCCO3)CC2)cc1` (stereo not given): the inhibition was -9.7%.
`O=C(Nc1ccccc1)O/N=C1\CCCCC1c1ccc([N+](=O)[O-])cc1[N+](=O)[O-]` (stereo not given): the inhibition is 63.3% (active).
As to `Cc1ccccc1OC(=O)Cn1c(C(F)(F)F)nc2ccccc21`, the inhibition is 30.1%.
`CCOc1ccc(C(CC(=O)O)NC(=O)COc2ccccc2)cc1` (stereo not given): the inhibition is 5.2%.
As to `Cc1ccc(C(=O)NCC2CCCO2)o1` (stereo not given), the inhibition was 2.8%.
Regarding `Cn1c(SCC(=O)N2CCOCC2)nnc1-c1ccc(NC(=O)c2ccccc2F)cc1`, the inhibition is 13%.
In the case of `CC(C)c1ccc(N2CCN(C(=O)c3ccccc3NC(=O)/C=C(\C(=O)O)c3ccccc3)CC2)cc1`, the inhibition is 18%.
As to `Cc1nc2ccc(C(=O)O)cc2[nH]1`, the inhibition was 14.9%.
In the case of `Cc1ccc(-n2c(SCC(=O)Nc3ccc4c(c3)OCO4)nnc2-c2ccoc2C)cc1` it was -13.4%.
As for `COc1ccccc1N1CC(O)=C(c2nc3ccccc3s2)C1=N`, the inhibition is 26.8%.
The figure for `O=C(O)CN1C(=O)CC(Cc2ccccc2)C1=O` (stereo not given) is 7.4%; for `CCCCn1c(SCc2ncc(-c3ccccc3)o2)nc2cc(S(N)(=O)=O)ccc21` it is 54.5% (active).
For the molecule `Cc1occc1C(=O)N1CCCc2ccccc21`, the inhibition was -1.8%.
Consider `CCOC(=O)c1c(C)[nH]c(C(=O)COc2ccc3c(c2)OCO3)c1C`, for which the inhibition is 93% (active).
For the molecule `N#Cc1c(C(F)(F)F)cc(-c2ccccc2)nc1SCC(=O)N1CCOCC1`, the inhibition is -15.6%.
The figure for `NC(=O)COc1ccc2c3c(c(=O)oc2c1)CCCCC3` is -7.4%.
As to `CC1CCCCC1NC(=O)CCS(=O)(=O)c1cccc2nonc12` (stereo not given), the inhibition was 7.9%.
Take `S=c1[nH]nc(CSCc2ccc(Cl)cc2Cl)n1-c1ccccc1`: the inhibition is 76.5% (active).
As for `O=C(NCCc1ccc2c(c1)OCCO2)c1cc2ccccc2o1`, the inhibition is 35.2%.
For the molecule `O=C(CCCn1c(SCC(=O)c2ccc(F)cc2)nc2ccccc2c1=O)NCc1ccco1`, the inhibition was 95% (active).
As for `CC1CCCC(NC(=O)CN2CCN(Cc3ccc(Cl)cc3)C2=O)C1C` (stereo not given), the inhibition is 15.9%.
Turning to `COc1ccc(C(C)=O)cc1COC(=O)Cn1cnc2ccccc2c1=O`, the inhibition was 41.4%.
In the case of `CN1CCCN(S(=O)(=O)c2ccc3c(c2)OCCO3)CC1` it was -7.5%; in that of `Cc1cc(C)nc(N(C#N)CC(=O)Nc2ccccc2)n1`, 7.1%; in that of `c1ccc2c(c1)OCC(c1nn3cnnc3s1)O2` (stereo not given), 7%.
As to `Cc1c(C(=O)OCC(=O)N(CCC#N)c2ccccc2)oc2c1ccc1ccccc12`, the inhibition is -74.8%.
`Cc1cc(NC(=O)COn2nnc3ccccc32)no1`: the inhibition is 24.9%.
`COc1ccc(/C=N\NC(=O)c2sc(N)nc2C)cc1OC`: the inhibition is 5.4%.
Regarding `Clc1ccccc1CSc1nnc(-c2ccco2)c(-c2ccco2)n1`, the inhibition was 38.8%.
The figure for `O=C(O)/C=C/C(=O)Nc1ccc(F)cc1F` is 3.9%.
`COc1ccccc1NC(=O)COc1ccc(C(=O)OCC(=O)N(C(C)C)C(C)C)cc1OC`: the inhibition is 37.6%.
With `CCCCCCn1c(CN2CCCC(C)C2)nc2c1c(=O)n(C)c(=O)n2C` (stereo not given), the inhibition was 9.5%.
In the case of `COc1ccc(N2CC(C)Cn3c2nc2c3c(=O)n(Cc3ccccc3F)c(=O)n2C)c(OC)c1` (stereo not given) it was -4.7%.
Consider `CC(=O)N1CC2(C)CN(C(C)=O)CC(C)(C1)C2=O`, for which the inhibition is -0.1%.
Take `CCOc1cccc(-n2nnnc2-c2ccc(OC)cc2)c1`: the inhibition was 91.4% (active).
In the case of `Cn1c2c(c(=O)n(C)c1=O)C(c1ccc(O)cc1)Nc1ccccc1O2` (stereo not given) it was 19.1%; in that of `Cc1c(C(=O)Nc2ccccc2Cl)oc2ccc(S(=O)(=O)N3CCC4(CC3)OCCO4)cc12`, 31.2%.
In the case of `OC(C#CCN1CCOCC1)(c1ccccc1)C1CCCCC1` (stereo not given), the inhibition was 30%.
Regarding `CC(C)Cn1c(CN(Cc2ccccc2)Cc2ccccc2)nc2c1c(=O)n(C)c(=O)n2C`, the inhibition was 72.2% (active).
In the case of `CCCCN=C(N)/C(C(=O)OCC)=C(\O)c1ccc(OC)cc1`, the inhibition was 20.5%.
As for `Cc1[nH]c2ccc(S(N)(=O)=O)cc2c1C`, the inhibition is -42.1%.
Regarding `Cn1c(Cn2nnc3ccccc32)nnc1SCC(=O)c1ccccc1F`, the inhibition was 28.6%.
In the case of `CCn1c(COc2ccccc2)nnc1SCC(=O)Nc1ccc2c(c1)OCCO2`, the inhibition was 6.8%.
With `CC(=O)c1cccc(NC(=O)C2CCCN2S(=O)(=O)c2cccc3nsnc23)c1` (stereo not given), the inhibition is 92.8% (active).
As to `N#Cc1cc([N+](=O)[O-])ccc1Oc1cccc(/C=N/NC(=O)c2ccc(Cl)cc2)c1`, the inhibition was 59.3% (active).
In the case of `CCCS(=O)(=O)N1CCCC(C(=O)NCCN2CCCCC2C)C1` (stereo not given) it was -5.4%; in that of `O=C1COc2ccc(NC(=O)N3CCN(c4ccc(F)cc4)CC3)cc2N1`, 19.5%.
In the case of `COC(=O)CNC(=O)c1ccccc1F` it was -2.7%.
Turning to `COc1ccc(-c2nnc(SCC(=O)c3ccco3)n2-c2ccccc2)cc1`, the inhibition is -14.6%.
In the case of `COc1ccc(-c2nc(SCC(=O)N3CCOCC3)n[nH]2)cc1`, the inhibition is -9.6%.
Take `CCOC(=O)CSc1nnc(NC(=O)c2cccc(S(=O)(=O)N3CCCC3)c2)s1`: the inhibition is 14.4%.
In the case of `FC(F)(F)COc1nc(N2CCCCC2)nc(N2CCNCC2)n1`, the inhibition is -4.2%.
For `CCOc1ccc(OCC)c(NC(=O)CN(C)S(=O)(=O)c2cccc3nsnc23)c1`, the inhibition is -23.4%.
As to `COC(=O)c1ccc(CSc2nc3ccccc3c(=O)n2-c2cccc(OC)c2)o1`, the inhibition was 100% (active).
As to `O=C(CSC1=Nc2ccccc2C2=NC(c3ccccc3)C(=O)N12)NCC1CCCO1` (stereo not given), the inhibition is 39.3%.
Consider `CC(=O)CCS(=O)(=O)c1ccc(C)c(C)c1`, for which the inhibition is -62.6%.
As for `Cn1c2c(c(=O)n(C)c1=O)[C@@H]1c3c(ccc4ccccc34)OC[C@@H]1CO2`, the inhibition was 18.4%.
In the case of `CCCCNC(=O)CSc1nc2ccc(NC(=O)CSc3nnc(COc4ccccc4C)n3C)cc2s1` it was 75.1% (active); in that of `COCCNC(=O)c1ccccc1-c1nc(-c2ccccc2Cl)no1`, 83.9% (active); in that of `O=C(Cc1ccc(F)cc1)NC1CCCC1`, -37.8%.
As to `CN(C)S(=O)(=O)c1ccc(N2CCCC2)c(C(=O)NCc2ccccc2)c1`, the inhibition was 59.9% (active).
In the case of `Cc1cc(C(=O)CSc2nc(N)cc(=O)[nH]2)c(C)n1CCc1ccc(Cl)cc1`, the inhibition is 11.4%.
As for `OCCN1CCOCCOCCN(CCO)CCN(CCO)CC1`, the inhibition is 12.8%.
The figure for `CC(=O)N(CN1C(=O)C2CC=CCC2C1=O)c1cccc(Cl)c1` (stereo not given) is 12.2%; for `Fc1ccc(-n2c(Cc3ccccc3)nnc2SCc2nc(-c3ccc(Cl)cc3)no2)cc1` it is 62.6% (active); for `C[C@H](NC(=O)NCCc1ccccc1)C(=O)O` it is 2.2%.
For the molecule `COc1ccc(Oc2coc3cc(OC(=O)c4cncc(Br)c4)ccc3c2=O)cc1`, the inhibition is -54.5%.
In the case of `COc1ccc(-c2nnn(CC(=O)N(CCO)C(C(=O)NC3CCCC3)c3ccc(F)cc3)n2)cc1` (stereo not given) it was -3.9%; in that of `CCn1ncc(Br)c1C(=O)Nc1cc(C)ccc1F`, -6.9%.
With `CCn1c(O)c2ccc(C(=O)N=NC(=O)c3cccnc3)cc2c1O`, the inhibition was -3.1%.
In the case of `C=CCNc1nc(N)c(C(=C(C#N)C#N)c2ccccc2)s1`, the inhibition is 69.6% (active).
As for `O=C(c1ccco1)N1CCN(C(=O)C2CC(c3ccc(Cl)c(Cl)c3)=NO2)CC1` (stereo not given), the inhibition is 43.9%.
As for `CC(C)Cc1nc(N2CCOCC2)c(C#N)c2c1CCC2`, the inhibition is 39.5%.
The figure for `N#C/C(=C(\O)CCl)c1nnc2n1CCCCC2` is 3.8%.
As to `O=C(CN1CCOCC1)Nc1ccccc1`, the inhibition is 11.4%.
As for `O=C1c2cccc3cc(Br)cc(c23)C(=O)N1Nc1ccccc1`, the inhibition is -74%.
As to `CN1CCN(CC(=O)Nc2sc3c(c2C#N)CCC(C(C)(C)C)C3)CC1` (stereo not given), the inhibition is 33.8%.
Turning to `COC(=O)c1ccc(N(CC(=O)NC2CCCC2)C(=O)CNC(=O)c2ccco2)cc1`, the inhibition was 28.7%.
Turning to `O=C(c1cccc2ccccc12)N1CCN(c2ccccc2F)CC1`, the inhibition was -14.7%.
For the molecule `CCCn1c(=O)c2ccccc2n2c(SCC(=O)/C(C#N)=C(\C)N)nnc12`, the inhibition was 14.3%.
In the case of `Cc1nc(-c2ccccc2)sc1-c1nc(-c2ccccc2)ncc1S(=O)(=O)c1ccccc1` it was 37.8%; in that of `O=C(Nc1cc(-c2nn(CC(=O)N3CCCCC3)c(=O)c3ccccc23)ccc1N1CCOCC1)c1ccc(Cl)cc1`, 0.2%; in that of `CC(C)CCNC(=O)C(C)N(C(=O)Cn1nnc(-c2ccc(F)cc2)n1)C1CCCC1` (stereo not given), 77.2% (active).
For `CCN1C(=O)CS/C1=N\c1nccs1`, the inhibition is 17.8%.
For the molecule `O=S(=O)(NCC1CCCO1)c1ccc2ccccc2c1` (stereo not given), the inhibition is -199%.
In the case of `O=S(=O)(CCc1nc2ccccc2o1)c1ccc(Cl)cc1`, the inhibition is -2.3%.
As to `COC(=O)CSc1snnc1-c1ccc(Cl)c(Cl)c1`, the inhibition is 6.6%.
In the case of `CN(CCCNC(=O)CN1C(=O)CC(C)(C)S(=O)(=O)c2ccccc21)C1CCCCC1` it was 9.9%; in that of `CCN1C(=O)C(CC(=O)Nc2cc(C)ccc2C)SC1=Nc1ccc(S(N)(=O)=O)cc1` (stereo not given), 90.8% (active); in that of `Cc1cc(C)nc(SC(C)C(=O)N/N=C/c2cccs2)n1` (stereo not given), 41.1%.
`CCn1cc(C(=O)N2CCN(C3CCCCC3)CC2)c2cc(OC)c(OC)cc2c1=O`: the inhibition is 19%.
Take `COc1ccc(-c2oc3ncn(Cc4ccco4)c(=N)c3c2-c2ccc(OC)cc2)cc1`: the inhibition was 27.6%.
